Bioassay records deposited in PubChem BioAssay by National Center for Advancing Translational Sciences (NCATS).
Most compounds without a hit are left out; they make up all but 6.1% or so of the library.
DRD3 agonist – agonists of human D3 dopamine receptor; P35462; D3R DiscoveRx beta-arrestin cells, luminescence, 90 min; max activation, %; actives 0.58% (n = 410,000); AID 652048; in the data active means max activation above about 30%; further: 0% is about no effect
Target sequence (P35462 whole entry, looked up): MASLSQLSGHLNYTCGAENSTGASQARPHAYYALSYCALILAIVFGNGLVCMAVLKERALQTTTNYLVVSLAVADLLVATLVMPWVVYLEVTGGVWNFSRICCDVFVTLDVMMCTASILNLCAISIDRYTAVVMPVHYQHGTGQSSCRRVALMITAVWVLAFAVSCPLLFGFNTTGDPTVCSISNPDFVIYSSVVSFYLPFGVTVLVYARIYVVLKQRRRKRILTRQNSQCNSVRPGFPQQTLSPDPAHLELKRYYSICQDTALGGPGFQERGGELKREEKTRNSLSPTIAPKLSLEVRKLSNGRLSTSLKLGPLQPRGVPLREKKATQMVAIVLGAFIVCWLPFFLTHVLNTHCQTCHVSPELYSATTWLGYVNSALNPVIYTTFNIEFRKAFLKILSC
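Agonist mode: compounds and dopamine controls were applied to plated cells for 90 min at 37 degrees C after an overnight attachment at 1500 cells/well. Luminescent read-out followed 30 - 60 minutes at room temperature with DiscoveRx detection reagent.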
DRD3 antagonist – blocks the human D3 dopamine receptor; P35462; D3R cells, DiscoveRx beta-arrestin luminescence, antagonist mode; stronger effect = lower value; max response, negative = inhibition, %; actives 2.5% (n = 360,000); AID 652054; in the data active means max response below about -50%; inconclusive means no clear call, values can overlap the other calls; further: on the % scale 0 is the no-effect control and ±100 the full control effect
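Cells plated overnight at 1500 cells/well, then exposed to library compounds with dopamine controls for 90 minutes at 37 degrees C. DiscoveRx reagent added for 30–60 minutes at room temperature; luminescence read, quantitative HTS format.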
D1 PAM – potentiators of human D1 dopamine receptor; AID 504651; P21728; HEK293 TREx D1 cells, calcium flux, dopamine EC20 potentiation; potentiation, % at 10 µM; actives 0.036% (n = 360,000); in the data active means potentiation above about 30%; further: 0% is about no effect
ERG-DNA inh – inhibitors of human ERG Ets domain-DNA interaction; P11308; fluorescence polarization, His-ERG Ets domain / labelled DNA; Potency, µM (top dose mostly 76.9 µM), inactives show top-dose FP activity, negative = inhibition, usual class: inhibitors; actives 0.028% (n = 370,000); AID 624246; active means well fitted inhibition curve with a large enough effect in the polarisation, with a control signal flat; inconclusive means small, poorly fitted or top-dose-only effect, or effect the other way, or a change in a side signal; inactive means no such curve, though single readings can be large or run the other way; the % refers to the polarisation;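 further: polarization taken with two DNA probes labelled with fluorescein and Texas red; potency means the concentration at half of the fitted maximal effect; % of control where 0% means no effect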
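His-tagged ERG Ets domain (1 uM in the protein solution; 300mM KCl, 50mM Tris-HCl, 1mM EDTA, 1mM DTT, pH 7.5) received compound, then a probe mix of 5 nM fluorescein-DNA and 100nM Texas-615-DNA. Fluorescence polarization was read for both dyes.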
D1 antag – human D1 dopamine receptor antagonism. P21728. HEK293 TREx D1 cells, calcium flux, dopamine EC80; stronger effect = lower value. activity change, negative = inhibition, % at 10 µM. actives 3.2% (n = 360,000). AID 504652; in the data active means activity change below about -30%; further: on the % scale 0 is the no-effect control and ±100 the full control effect
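Cells carrying a force-coupled, tetracycline-inducible human D1 receptor report calcium flux. Each well gets a 10 s baseline, compound with 180 s monitoring, then an EC80 dopamine stimulus with a second 180 s kinetic read.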
D1 agonist – activates the human D1 dopamine receptor; actives 1% (n = 360,000); AID 504660; activation, % at 2 µM; P21728; HEK293 T-REx D1 cells, calcium flux, agonist mode; in the data active means activation above about 30%; further: 0% is about no effect
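Inducible HEK293 T-REx D1 cells, force-coupled to calcium signalling, were plated at 4000 cells/well with tetracycline and held overnight at 30 C. After no-wash calcium dye loading, compound-evoked calcium rise over 180 s flagged agonists.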
Starred values were filed as active, the others as inactive; u = inconclusive; x = not tested or not shown.

SMILES	DRD3 agonist	DRD3 antagonist	D1 PAM	ERG-DNA inh	D1 antag	D1 agonist
COc1ccc2c3c(cccc13)C(=O)CC2	-8.6	-1.0	-10.4	28.2µM*	0.3	52.0*
Cc1cc(C(=O)NCCCn2ccnc2)sc1-c1ccccc1	-57.6	-69.6*	-8.1	6.1%	-6.8	1.5
COCc1ccc(O)c2ncccc12	-26.3	-78.4*	3.2	2.5%	1.2	1.0
COc1ccc(CN2CCC(C(=O)c3cccc(Cl)c3)CC2)cc1	-17.0	-27.1	-11.9	10.0%	-0.6	4.4
CCOc1ccccc1C1C(C#N)=C(N)N(N(C)C)C2=C1C(=O)CCC2 (stereo not given)	6.3	10.4	8.6	-9.7%	-4.5	2.3
O=C(Nc1ccccc1)Nc1ccc(Cl)c([N+](=O)[O-])c1	-6.0	-0.3	-9.7	-5.8%	-46.2*	31.9*
COc1ccc(C(=O)CC(=O)C(=O)Nc2ccc(C)cc2Cl)cc1	7.9	-64.0*	-1.1	8.1%	8.8	4.8
O=C(COc1ccc(/C=N/NC(=O)c2ccncc2)cc1)Nc1cccc([N+](=O)[O-])c1	-15.7	u	-8.7	8.5%	-32.3*	0.0
Cc1ccc(CCNC(=O)c2cc(C)nc3c2c(C)nn3-c2ccc(C)cc2)cc1	20.9	x	-9.8	0.2%	-14.6	3.3
CCCCN(C=O)c1c(CC)nc2c(OCCn3cccc3)cccn12	-12.5	-81.8*	x	x	x	x
O=C(NC(=S)Nc1ccc(F)c([N+](=O)[O-])c1)c1ccccc1F	-10.0	-4.9	5.8	-2.5%	-0.7	-3.2
Cc1ccc(CSc2oc(-c3ccco3)nc2S(=O)(=O)c2ccc(Br)cc2)cc1	-9.5	x	0.1	1.3%	-35.1*	15.1
CCCNC(=O)CC(NS(=O)(=O)c1ccc(Cl)cc1)c1ccco1 (stereo not given)	-2.1	16.6	x	-0.8%	x	x
CSc1sc(C(=O)O)c(C)c1C(C)=O	-12.2	6.0	3.5	-2.1%	5.3	1.2
CC(C)(C)/C(O)=C/c1nc2ccccc2[nH]c1=O	8.3	-14.8	-0.8	-7.8%	-6.6	44.8*
COC(=O)Cc1ccc(NC(=S)NCCSc2ccc(C)cc2)cc1	-2.8	-21.5	-7.7	9.9%	-5.2	3.7
Cc1ccc(C(OC(=O)c2ccco2)C(=O)NC(C)(C)C)cc1 (stereo not given)	1.5	-13.5	-10.8	-4.7%	-44.2*	-3.0
Cc1ccc(N(Cc2cc3ccc(C)cc3[nH]c2=O)C(=O)c2ccco2)cc1	-17.3	-22.2	0.3	2.9%	-3.1	0.1
COc1ccc(C(=O)c2ccc(N(C)C)cc2)c(OC)c1	10.7	14.6	2.5	10.0%	4.1	0.6
COCCN(C(=O)CCC(=O)Nc1nccs1)C(C(=O)NC(C)(C)C)c1ccc(C)cc1 (stereo not given)	38.2*	3.0	-5.4	-1.5%	5.3	-0.2
CC(CC(=O)Nc1cccnc1)c1ccccc1 (stereo not given)	41.7*	-11.4	-3.1	2.8%	0.2	1.4
COc1ccc(N2CCN(C(=O)C(=O)c3cn(CC(=O)N4CCCCCC4)c4ccccc34)CC2)cc1	-7.8	-17.5	-6.3	3.8%	-58.0*	1.0
COc1cccc2c1C(=O)c1c(O)c3c(c(O)c1C2=O)CC(O)(C(C)=O)CC3OC1CC(O)C(O)C(C)O1 (stereo not given)	-8.4	-10.8	x	2.51µM*	x	x
CN(C)CCNC(=O)CN1C(=O)CCn2nc(-c3cn(C)c4ccccc34)cc21	-8.6	x	-2.7	2.2%	-5.1	0.5
CCc1ccc(-c2cc(C)no2)cc1S(=O)(=O)Nc1ccc(Cl)cn1	-0.5	-14.7	-9.6	3.9%	-16.7	0.1
COc1ccc(-c2cc(C(F)(F)F)nc(SCCC(=O)Nc3ccc(F)cc3F)n2)cc1	-12.6	x	-5.2	-0.1%	-10.6	9.8
COc1ccc(N2CC(NC(=O)COc3cccc(C)c3)CC2=O)cc1OC (stereo not given)	-13.0	x	0.2	-5.0%	x	33.4*
